ZTA DNA inh – blocks Epstein-Barr virus ZTA, an EBNA-1 counter-screen. ZTA-DNA binding, fluorescence polarization. inhibition, % at 11 µM. actives 0.15% (n = 320,000); in the data active = inhibition above about 33%
LYPLA2 counter – blocks human lysophospholipase 2, a PME1 counter-screen; O95372; recombinant LYPLA2, FP-Rh probe fluorescence polarization; inhibition, % at 5.9 µM; actives 0.38% (n = 320,000);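 active = inhibition above the screen-wide mean plus 3 SD, limit set per campaign, cut at about 26% in these data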
Target sequence (O95372 whole entry, looked up): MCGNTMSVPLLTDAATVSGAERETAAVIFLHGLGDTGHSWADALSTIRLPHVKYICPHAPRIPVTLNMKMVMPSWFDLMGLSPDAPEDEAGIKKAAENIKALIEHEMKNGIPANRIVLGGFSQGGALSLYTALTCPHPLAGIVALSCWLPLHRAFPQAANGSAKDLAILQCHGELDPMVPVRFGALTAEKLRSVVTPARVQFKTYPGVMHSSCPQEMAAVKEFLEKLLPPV
PAD4 inh – inhibitors of human PAD4; inhibition, % at 6.36 µM; actives 0.41% (n = 330,000); Q9UM07; recombinant PAD4, RCA probe fluorescence polarization;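 active = percent inhibition above a cutoff equal to the mean of all tested compounds plus 3 SD, cut at about 15% in these data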
EBNA-1 inh – blocks EBNA-1 binding to DNA; EBNA-1 DNA binding, fluorescence polarization; inhibition, % at 14.8 µM; actives 0.34% (n = 300,000); AID 1950; in the data active = inhibition above about 28%
LYPLA1 inh – blocks human lysophospholipase 1, a PME1 counter-screen; O75608; recombinant LYPLA1, FP-Rh probe fluorescence polarization; inhibition, % at 5.9 µM; actives 0.16% (n = 320,000);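 active = inhibition above the mean of all tested compounds plus 3 SD, set per campaign, cut at about 14% in these data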;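 note: inhibitors block serine hydrolase probe labeling of LYPLA1 so polarization falls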
Target sequence (O75608 whole entry, looked up): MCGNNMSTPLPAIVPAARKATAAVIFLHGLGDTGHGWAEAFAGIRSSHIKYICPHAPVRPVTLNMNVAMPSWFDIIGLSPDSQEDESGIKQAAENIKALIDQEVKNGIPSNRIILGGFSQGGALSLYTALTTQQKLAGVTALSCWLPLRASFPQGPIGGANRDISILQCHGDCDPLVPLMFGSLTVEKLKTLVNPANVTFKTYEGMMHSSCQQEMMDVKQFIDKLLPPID
GSTO1 counter – GSTO1 inhibition, counter-screen for RBBP9 inhibitors. recombinant GSTO1, activity-based probe fluorescence polarization. actives 1.1% (n = 300,000). AID 1974. inhibition, % at 5.96 µM. P78417;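 active = inhibition above the campaign mean inhibition plus 3 SD, cut at about 35% in these data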
Target sequence (P78417 whole entry, looked up): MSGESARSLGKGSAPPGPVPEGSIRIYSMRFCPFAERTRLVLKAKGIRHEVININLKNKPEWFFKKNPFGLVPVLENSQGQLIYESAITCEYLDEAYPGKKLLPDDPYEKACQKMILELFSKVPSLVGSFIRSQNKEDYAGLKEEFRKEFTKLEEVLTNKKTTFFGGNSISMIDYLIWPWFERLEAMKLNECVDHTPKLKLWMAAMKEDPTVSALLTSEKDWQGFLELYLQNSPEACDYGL
EBNA-1 confirm – EBNA-1 (EBV) inhibition, confirmation; shares compounds with EBNA-1 inh; actives 35% (n = 830); Recombinant EBNA-1 DBD, Cy5-DNA fluorescence polarization; inhibition, % at 14.8 µM;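 active = mean inhibition across replicates above a set limit taken from the earlier primary screen, cut at about 28% in these data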
ZTA counter trip – blocks Epstein-Barr virus ZTA in triplicate, EBNA-1 counter-screen | shares compounds with EBNA-1 inh | Zta-ZRE DNA binding, Cy5 fluorescence polarization | inhibition, % at 11.1 µM | 830 tested, under 10 active | AID 2328;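 active = mean inhibition over triplicates above a set limit taken from the primary EBNA-1 screen, cut at about 37% in these data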;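 note: purified full length Zta protein with Cy5 labeled ZRE DNA probe; inhibitors lower polarization by freeing the labeled DNA probe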
GSTO1 confirm – GSTO1 (human) inhibition, confirmation; actives 54% (n = 2,400); inhibition, % at 5.96 µM; recombinant GSTO1, probe fluorescence polarization; shares compounds with GSTO1 counter;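 active = inhibition above the primary screen's cutoff, its mean inhibition plus 3 SD, cut at about 35% in these data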;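 note: loss of polarization as inhibitors block binding of rhodamine sulfonate ester activity probe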
LYPLA1 conf – LYPLA1 (human) inhibition, confirmation counter-screen. AID 2233. recombinant LYPLA1, FP-Rh probe fluorescence polarization. actives 69% (n = 480). inhibition, % at 5.9 µM. shares compounds with LYPLA1 inh;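 active = mean inhibition across replicates above the hit cutoff set in the primary screen, cut at about 15% in these data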;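 note: loss of FP-Rh probe labeling of LYPLA1 seen as lower polarization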
PAD4 confirm – confirmation of human PAD4 inhibitors; inhibition, % at 6.36 µM; AID 488796; recombinant PAD4, RCA probe fluorescence polarization; actives 28% (n = 1,200); shares compounds with PAD4 inh;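 active = mean inhibition across replicates above the hit cutoff set by the earlier primary screen, cut at about 15% in these data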;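 note: inhibitors block active-site labeling by the probe so polarization falls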
A number is an active result; – = inactive; · = no result given. An excerpt weighted towards active compounds, which were near 1.7% of everything screened.

SMILES | ZTA DNA inh | LYPLA2 counter | PAD4 inh | EBNA-1 inh | LYPLA1 inh | GSTO1 counter | GSTO1 confirm | others
Cn1c2c(c3ccccc31)CCN1CCC[C@]21c1ccccc1 | – | – | – | – | – | – | ·
C=CCN1C=C2C(=O)C(C)(OC(=O)C3CCCC3)C(=O)C=C2C=C1c1ccsc1 (stereo not drawn) | – | – | – | – | – | 40.9 | –
CCN(CC)P(=O)(Nc1ccc(Br)cc1)c1c(C)nn(CCC#N)c1NC(=O)c1ccc(Cl)cc1 (stereo not drawn) | – | – | – | – | – | 47 | –
Cc1cccc[n+]1C1C(c2ccc([N+](=O)[O-])cc2)C(C#N)=C(C(=C=[N-])C#N)NC1(O)C1CC1 (stereo not drawn) | – | – | – | – | – | 40.5 | 47.6
COc1ccc(N2CSC3=C(C#N)C(c4cc(OC)ccc4OC)CC(=O)N3C2)c(OC)c1 (stereo not drawn) | – | – | – | – | – | – | ·
COc1ccccc1OCCNC(=O)C1CC(=O)N(Cc2ccc(C)cc2)C1 (stereo not drawn) | – | – | – | – | – | – | ·
Oc1ccc(/C=N/Nc2cc(N3CCCC3)nc(N3CCCC3)n2)cc1O | – | – | – | – | – | 46.5 | 78.9
CCCN1C(=S)c2ccccc2C1c1ccccc1 (stereo not drawn) | – | – | – | – | – | 60 | –
COc1cc(NC(=O)C2=C(N3CCOCC3)/C(=C/c3ccc(Cl)cc3)CC2)cc(OC)c1OC | – | – | – | – | – | – | ·
CC(C)(C)c1ccc(S(=O)(=O)/N=C2\C=C(NS(=O)(=O)c3ccccc3)C(=O)c3ccccc32)cc1 | – | – | – | – | – | 71 | 67
Cc1ccccc1N(C(=O)c1snc(C(N)=O)c1N)C(C(=O)NCC1CCCO1)c1ccc(N(C)C)cc1 (stereo not drawn) | – | – | – | 27.6 | – | – | · | EBNA-1 confirm=122.9;ZTA counter trip=–
Cn1c(/C(C#N)=C/c2ccc(-c3ccc(S(N)(=O)=O)cc3)o2)nc2ccccc21 | – | – | 27.7 | 39.9 | – | – | · | EBNA-1 confirm=38.4;ZTA counter trip=–;PAD4 confirm=20.8
C(=C\CSc1nnnn1-c1ccccc1)/CSc1nnnn1-c1ccccc1 | – | – | – | – | – | – | ·
N#Cc1ccccc1OCC(=O)Nc1c(C(=O)C2CC2)oc2ccccc12 | – | – | – | 30.1 | – | 81.3 | 97.6 | EBNA-1 confirm=91.7;ZTA counter trip=–
CNC[C@H]1Oc2ccc(NC(=O)Cc3cn(C)c4ccccc34)cc2CC(=O)N([C@@H](C)CO)C[C@H]1C | · | · | – | · | · | · | ·
CCOc1cccc(CNc2ccc(O)cc2)c1OCc1ccccc1Cl | – | – | – | – | – | 77 | –
CCCCn1c(N)c(N(CCC(C)C)C(=O)c2[nH]c(C)c(C(=O)OCC)c2C)c(=O)[nH]c1=O | – | – | – | – | – | – | ·
Oc1ccc(Br)cc1CNc1cccc2cccnc12 | – | – | – | – | – | 46 | –
O=C(CSc1nc2ccc(Cl)cc2[nH]1)c1cccs1 | – | – | – | – | – | – | ·
N#Cc1ccc(C(CC(=O)O)N2Cc3ccccc3C2=O)cc1 (stereo not drawn) | – | – | – | – | – | – | ·
Cc1cc(C)n(-c2cc(O)c(-n3nc(C)cc3C)cc2O)n1 | – | – | – | – | – | 46.5 | –
CC[C@H](C)/C=C/C1=CC2=C(Cl)C(=O)[C@@]3(C)OC(=O)C(C(=O)[C@H](C)[C@@H](C)O)=C3C2=CO1 | – | – | – | – | – | 47 | –
CCn1cc(NC(=O)CCl)c(C)n1 | – | – | – | – | – | 72 | 81
Cc1nc2sc3c(=O)[nH]nnc3c2c(C)c1Br | – | – | – | – | – | – | ·
CC(C)C(=O)Nc1cccc(C(=O)OCC(=O)c2ccc(Cl)cc2Cl)c1 | – | – | – | 41 | – | – | · | EBNA-1 confirm=79;ZTA counter trip=–
SMILES | ZTA DNA inh | LYPLA2 counter | PAD4 inh | EBNA-1 inh | LYPLA1 inh | GSTO1 counter | GSTO1 confirm | others
Nc1c(C(=O)NC2CC2)sc2nc3c(c(-c4ccco4)c12)CC/C3=C/c1ccco1 | – | – | – | 45.9 | – | 62.0 | 36.7 | EBNA-1 confirm=–;ZTA counter trip=–
C[C@H](CO)N1C[C@H](C)[C@@H](CN(C)C(=O)NC2CCCCC2)Oc2ccc(NC(=O)CCC(F)(F)F)cc2C1=O | · | · | – | · | · | · | ·
O=C1c2c(O)cccc2Cc2cccc(O)c21 | – | – | – | 30.8 | – | 45.4 | – | EBNA-1 confirm=–;ZTA counter trip=–
O=C1C(NS(=O)(=O)c2cccs2)=C(N2CCN(c3cccc(C(F)(F)F)c3)CC2)C(=O)c2ccccc21 | – | – | – | – | – | 48 | –
COCCn1c(=O)[nH]c2cc(C(=O)N3CCN(c4ccccc4)CC3)ccc2c1=O | – | – | – | – | – | – | ·
C#CC(=O)N(c1cccc(OC)c1)C(C(=O)NC1CCCC1)c1cccs1 (stereo not drawn) | – | – | – | – | – | 76 | 76
O=C1c2ccccc2CSc2c(O)cccc21 | – | – | – | – | – | – | ·
COc1cccc(CN2C[C@]34C=C[C@@H](C[C@@H]3S2(=O)=O)O4)c1 | – | – | – | – | – | – | ·
CCCCC(=O)Nc1nc(-c2ccc(S(=O)(=O)N3CCOCC3)cc2)cs1 | – | – | – | – | – | – | ·
CCOc1ccc(CCNC(=O)CN(C)S(=O)(=O)c2cccs2)cc1OCC | – | – | – | – | – | – | ·
COc1ccc(-c2noc(N3CCC(C(=O)NC(C)c4ccccc4)CC3)n2)cc1 (stereo not drawn) | – | – | – | – | – | – | ·
CCN1CNC(=S)N(C(C)c2ccccc2)C1 (stereo not drawn) | – | – | – | – | – | – | ·
O=C(/C(=N/N=C/c1ccc(O)c(O)c1O)c1ccccc1)c1ccccc1 | – | – | – | 39.4 | – | 50.4 | – | EBNA-1 confirm=–;ZTA counter trip=–
Cc1ccccc1OCCC(=O)OCC(=O)NC1CCCCC1 | – | – | – | – | – | – | ·
O=C(COC(=O)c1cc(Cl)nc(Cl)c1)Nc1ccc(Cl)c(S(=O)(=O)N2CCOCC2)c1 | · | · | – | · | · | · | ·
CN(C)c1ccc(/C=C(\C#N)C(=O)NCc2ccco2)cc1 | – | – | – | 43.8 | 21.9 | – | · | EBNA-1 confirm=69.1;ZTA counter trip=–;LYPLA1 conf=–
COc1cc2c(C#N)c(N3CCCCC3)nc(N)c2c(N)n1 | – | – | – | – | – | – | ·
COc1ccc(/C=C2\SC(=O)NC2=S)cc1OC | – | – | – | – | – | 61.5 | 72.1
CCO[C@@H]1OC(C(N)=O)=C[C@H](c2ccc3c(c2)OCO3)[C@H]1CCCO | – | – | – | – | – | – | ·
